# Test results from the supplement of paper PMC8728848.
# The sample as a whole holds a higher share of the strongest signals than the screen did.
# B1: TAL6-6LysM (Trichoderma atroviride) (protein)
# chain: AASKLGVPQPAQRDQVNCQLYAVQPNDNCIDISSKNNITYAQLLSWNPSLSSTCSNLASLNSSSICVSNPKGTFSISSNTVGATDIATTTAPVPSPTLDQTTSRCAKYYQVSDGDDCSHLTAQFAITLKDFIFLNSEVWQNCTNLELGYYYCVEPVGYISTYPGYLPTATTKPFNQTSATSLPYDGDPWARFSSNSSVIPIANGTRVDCYSYVYVKNLTENLFADCWNMASMYEITREELVLWNPSLGNDGSSGSNLSGAEASQVASSIAIPTTAPSSITTNLYTYPCTVAANISYCVALVSSTGALPTNTAPPGPHASGEISNCTAWFAPEAYDTCKSILDIFEMSFANFYKMNPSVGPDCSGLAVGTNYCVSTYPNGEDPNDDWDGDDSIPSISPTGIITPTPTQSGMVSNCNKFYDVHSNDGCSAIASSQHVDLSSLYKWNPAIKTDCSGLQASVYVCIGILTTSMSTTSKLPTTTSKPSTTSKPPTGITTPTPTQSGMVKNCNKFYDVHSGDGCSAIASSQKVNLSSFYLWNPAVKTDCSGLQASVFVCIGTLTTSMSTTTSKLPTTTSKPSTTSKPPTGIITPTPTQNGMVKNCNKFYDVHSGDGCSAIASSQKVNLSSFYLWNPAVKTDCSGLQASVFVCVGTATTTTAAGITTPTPTQSGMVSGCNKFYDVHAGDGCSAIASSQKIALSSLYKWNPAVKTDCSGLQASVYICIGVGNAAAARVTGAAASFLEQKLISEEDLNSAVDHHHHHH
# Experiments:
# Experiment in all cases: glycan array binding signal (z-score within array); higher = stronger binding
# Details in all cases: glycan notation: IUPAC condensed, linker removed
# [1] = biological target: GalNAc(a1-3)GalNAc(b1-3)Gal(a1-4)Gal(b1-4)GlcNAc
# Outline: (§1)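 The binding signal is a Z-score computed within each array. Data were drawn from 3228 arrays in the Consortium for Functional Glycomics database, restricted to those with a known protein sequence. Scores were averaged over arrays of the same protein sequence at different concentrations or buffers, and over linkers, and negative values can be taken as non-binding.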
# [2] = biological target: GalNAc(b1-3)GlcNAc
# Outline: as §1
# [3] = biological target: GalNAc6S(b1-4)GlcNAc
# Outline: as §1
# [4] = biological target: GlcA(b1-3)GlcNAc
# Outline: as §1
# [5] = biological target: GlcNAc(b1-2)Man(a1-3)[GlcNAc(b1-2)Man(a1-6)]Man(b1-4)GlcNAc(b1-4)GlcNAc
# Outline: as §1
# [6] = biological target: GlcNAc(b1-3)Gal(b1-4)GlcNAc(b1-3)Gal(b1-4)GlcNAc
# Outline: as §1
# [7] = biological target: GlcNAc(b1-3)Gal(b1-4)GlcNAc(b1-3)Gal(b1-4)GlcNAc(b1-3)Gal(b1-4)GlcNAc(b1-3)Gal(b1-4)GlcNAc(b1-2)Man(a1-3)[GlcNAc(b1-3)Gal(b1-4)GlcNAc(b1-3)Gal(b1-4)GlcNAc(b1-3)Gal(b1-4)GlcNAc(b1-3)Gal(b1-4)GlcNAc(b1-2)Man(a1-6)]Man(b1-4)GlcNAc(b1-4)GlcNAc
# Outline: as §1
# [8] = biological target: Kdn(a2-6)Gal(b1-4)GlcNAc
# Outline: as §1
# [9] = biological target: Man(a1-2)Man(a1-3)Man
# Outline: as §1
# [10] = biological target: Man(a1-3)[Man(a1-6)]Man(a1-6)[Man(a1-2)Man(a1-3)]Man(b1-4)GlcNAc(b1-4)GlcNAc
# Outline: as §1
# [11] = biological target: Neu5Ac(a2-3)Gal(b1-3)GalNAc(b1-3)Gal(a1-4)Gal(b1-4)Glc
# Outline: as §1
# [12] = biological target: Neu5Ac(a2-3)Gal(b1-3)GlcNAc(b1-4)Gal(b1-4)Glc
# Outline: as §1
# [13] = biological target: Neu5Ac(a2-3)Gal(b1-4)GlcNAc(b1-2)Man(a1-3)[Neu5Ac(a2-6)Gal(b1-4)GlcNAc(b1-2)Man(a1-6)]Man(b1-4)GlcNAc(b1-4)GlcNAc
# Outline: as §1
# [14] = biological target: Neu5Ac(a2-3)Gal(b1-4)GlcNAc(b1-3)Gal(b1-3)GlcNAc
# Outline: as §1
# [15] = biological target: Neu5Ac(a2-3)Gal(b1-4)GlcNAc(b1-3)Gal(b1-4)GlcNAc(b1-3)Gal(b1-4)GlcNAc
# Outline: as §1
# [16] = biological target: Neu5Ac(a2-3)Gal(b1-4)[Fuc(a1-3)]GlcNAc(b1-3)Gal(b1-4)[Fuc(a1-3)]GlcNAc(b1-3)Gal(b1-4)[Fuc(a1-3)]GlcNAc
# Outline: as §1
# [17] = biological target: Neu5Ac(a2-3)Gal6S(b1-4)GlcNAc
# Outline: as §1
# [18] = biological target: Neu5Ac(a2-3)Gal6S(b1-4)[Fuc(a1-3)]GlcNAc
# Outline: as §1
# [19] = biological target: Neu5Ac(a2-3)GalNAc(b1-4)GlcNAc
# Outline: as §1
# [20] = biological target: Neu5Ac(a2-6)Gal(b1-4)GlcNAc(b1-2)Man(a1-3)[Neu5Ac(a2-3)Gal(b1-4)GlcNAc(b1-2)Man(a1-6)]Man(b1-4)GlcNAc(b1-4)GlcNAc
# Outline: as §1
# [21] = biological target: Neu5Ac(a2-6)Gal(b1-4)GlcNAc(b1-2)Man(a1-3)[Neu5Ac(a2-6)Gal(b1-4)GlcNAc(b1-2)Man(a1-6)]Man(b1-4)GlcNAc(b1-4)GlcNAc
# Outline: as §1
# [22] = biological target: Neu5Ac(a2-6)Gal(b1-4)GlcNAc(b1-3)Gal(b1-4)GlcNAc(b1-6)[Gal(b1-3)]GalNAc
# Outline: as §1
# [23] = biological target: Neu5Ac(a2-6)Gal(b1-4)GlcNAc(b1-3)Gal(b1-4)[Fuc(a1-3)]GlcNAc(b1-3)Gal(b1-4)[Fuc(a1-3)]GlcNAc
# Outline: as §1
# [24] = biological target: Neu5Ac(a2-6)Gal(b1-4)GlcNAc6S
# Outline: as §1
# [25] = biological target: Neu5Ac(a2-8)Neu5Ac(a2-3)Gal(b1-3)GalNAc(b1-4)[Neu5Ac(a2-8)Neu5Ac(a2-3)]Gal(b1-4)Glc
# Outline: as §1
# [26] = biological target: Neu5Ac(a2-8)Neu5Ac(a2-3)[GalNAc(b1-4)]Gal(b1-4)Glc
# Outline: as §1
# [27] = biological target: Neu5Ac(a2-8)Neu5Ac(a2-8)Neu5Ac
# Outline: as §1
# [28] = biological target: Neu5Ac(b2-6)GalNAc
# Outline: as §1
# [29] = biological target: Neu5Gc(a2-3)Gal(b1-4)Glc
# Outline: as §1
# [30] = biological target: Neu5Gc(b2-6)Gal(b1-4)GlcNAc
# Outline: as §1
binder,measurement,setting,value
B1,glycan array binding signal (z-score),[1],-0.794
same,glycan array binding signal (z-score),[2],-0.241
same,glycan array binding signal (z-score),[3],0.157
same,glycan array binding signal (z-score),[4],1.11
same,glycan array binding signal (z-score),[5],0.42
same,glycan array binding signal (z-score),[6],0.291
same,glycan array binding signal (z-score),[7],-0.734
same,glycan array binding signal (z-score),[8],2.71
same,glycan array binding signal (z-score),[9],-0.128
same,glycan array binding signal (z-score),[10],2.52
same,glycan array binding signal (z-score),[11],-0.741
same,glycan array binding signal (z-score),[12],0.273
same,glycan array binding signal (z-score),[13],-0.683
same,glycan array binding signal (z-score),[14],-0.147
same,glycan array binding signal (z-score),[15],1.76
same,glycan array binding signal (z-score),[16],0.058
same,glycan array binding signal (z-score),[17],0.428
same,glycan array binding signal (z-score),[18],-1.04
same,glycan array binding signal (z-score),[19],-0.545
same,glycan array binding signal (z-score),[20],-0.013
same,glycan array binding signal (z-score),[21],0.076
same,glycan array binding signal (z-score),[22],-0.387
same,glycan array binding signal (z-score),[23],2.13
same,glycan array binding signal (z-score),[24],0.283
same,glycan array binding signal (z-score),[25],0.052
same,glycan array binding signal (z-score),[26],2.17
same,glycan array binding signal (z-score),[27],-0.139
same,glycan array binding signal (z-score),[28],-0.369
same,glycan array binding signal (z-score),[29],-1.25
same,glycan array binding signal (z-score),[30],0.217
